# Screening results (PubChem)
# Rows were chosen to be rich in hits. Some 3.5% of all compounds tested hit in one or more screens of this group.
# GPR151 activ = human GPR151 activation. Q8TDV0. PathHunter beta-arrestin GPR151 cells, luminescence. activation, % at 11.2 µM. actives 1% (n = 650,000). AID 1508602; in the data active means activation above about 4.9%;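 further: 0% = median of compound wells and 100% = cells with positive control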
# Target sequence (Q8TDV0 whole entry, looked up): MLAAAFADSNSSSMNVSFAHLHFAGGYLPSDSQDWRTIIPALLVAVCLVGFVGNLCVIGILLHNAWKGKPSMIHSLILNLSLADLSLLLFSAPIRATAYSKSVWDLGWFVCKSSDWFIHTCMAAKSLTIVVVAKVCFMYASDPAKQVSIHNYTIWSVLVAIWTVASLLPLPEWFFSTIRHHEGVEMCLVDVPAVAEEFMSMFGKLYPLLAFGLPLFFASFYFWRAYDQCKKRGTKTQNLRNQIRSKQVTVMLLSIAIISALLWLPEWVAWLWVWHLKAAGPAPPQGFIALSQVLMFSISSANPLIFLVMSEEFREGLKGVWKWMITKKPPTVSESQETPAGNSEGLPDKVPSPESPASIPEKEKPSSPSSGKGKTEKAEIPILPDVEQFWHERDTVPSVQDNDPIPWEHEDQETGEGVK
# FBW7 act = human FBW7 E3 ligase activation, primary screen | actives 0.13% (n = 650,000) | AID 1259310 | normalized activity (activation), % at 26.1 µM | AlphaScreen FBW7–phospho-cyclin E peptide binding, activator screen; in the data active means normalized activity above about 1.9%;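 further: purified mutant Fbw7 with reduced substrate affinity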
# MITF primary = human MITF inhibition, primary screen | actives 0.91% (n = 650,000) | O75030 | inhibition, % at 2.6 µM | AlphaScreen MITF homodimerization, bead proximity signal; in the data active means inhibition above about 50%;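 further: 0% = vehicle wells with protein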
# TEAD-YAP inh = TEAD-YAP interaction inhibition | HEK-TIYL cells, TEAD-Gal4/YAP UAS-luciferase luminescence | inhibition, % at 9.12 µM | actives 1.4% (n = 640,000) | AID 1259422; in the data active means inhibition above about 32%;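 further: 0% = median of test compound wells and 100% = reference inhibitor wells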
# GPR151 conf act = confirmation of human GPR151 activators; shares compounds with GPR151 activ; GPR151 PathHunter beta-arrestin cells, luminescence, 90 min; % of EA-reagent control over plate median; activation, % at 11.2 µM; 6,700 tested, under 10 active; AID 1508609;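 active means mean percent activation across replicates above the confirmation screen cutoff of 4.91%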
# GPR119 counter = activates human GPR119 in a GPR151 counter-screen; shares compounds with GPR151 activ; GPR119 PathHunter beta-arrestin cells, luminescence, 90 min; 0 = compound-well median, 100 = enzyme-acceptor control; activation, % at 11.2 µM; actives 0.3% (n = 6,700); AID 1508611;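 active means mean percent activation in the counterscreen above 29.09%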;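 further: counterscreen on off-target GPR119 to flag nonselective hits from the GPR151 activator screen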
# * hit, by the source's call; x = not tested or not shown; ! = a repeat was not active.
SMILES,GPR151 activ,FBW7 act,MITF primary,TEAD-YAP inh,GPR151 conf act,GPR119 counter
O=C(/C=C/c1ccccc1)N1CCN(C2=NN=C(c3ccccc3)CS2)CC1,6.2*,0,1,-21,-1,-5
O=c1c(O)c(-c2ccccc2)oc2cc(O)cc(O)c12,-1,0,-19,-21,x,x
O=C(NC(c1ccccn1)c1cccs1)C1CCN(C(=O)c2ccno2)CC1 (stereo not drawn),-1,0,-3,-10,x,x
Cc1c(Cl)cccc1N1CC(c2nc3ccccc3[nH]2)CC1=O (stereo not drawn),5.6*,0,-2,8,0,3
Cc1[nH]c(=O)[nH]c(=O)c1CSCC(=O)OCC(=O)Nc1nc2c(s1)C(=O)CC(C)(C)C2,0,0,-3,6,x,x
CC(=O)Nc1cccc(-c2csc(Nc3ccccc3Cl)n2)c1,5.0*,0,1,-67,0,5
CCCCC(c1nnnn1Cc1ccco1)N1CCN(C(=O)c2ccco2)CC1 (stereo not drawn),20*,0,4,0,0,4
CCN(CC)C(=O)c1sc(NC(=O)c2ccc(F)cc2)c(C(=O)OC)c1C,5.1*,0,-8,1,0,-8
COc1cccc(C(=O)/C=C/c2ccccc2OC)c1,7.1*,0,16,-17,2,5
O=C(CCN1CCN(C2c3ccccc3-c3ccccc32)CC1)Nc1ccc(F)cc1,6.8*,0,-1,-6,0,8
COc1ccc(C(=O)Cn2c(CN3CCCCC3)nc3ccccc3c2=O)cc1,6.1*,0,-2,-10,0,-7
CCn1c2ccccc2n2c(=O)n(CC(=O)NCC3COc4ccccc4O3)nc12 (stereo not drawn),7.5*,1,-5,13,2,7
CCOc1ccc(Cl)cc1C1C2=C(CC(C)(C)CC2=O)N(C)C2=C1C(=O)CC(C)(C)C2,0,0,12,4,x,x
O=C(NCCN1CCOCC1)c1cccc(-n2ncc3cc(Nc4ccccc4Cl)ccc32)n1,4.9*,0,3,-2,1,-7
CCN(c1ccccc1)S(=O)(=O)c1nnc(NC(=O)c2ccccc2OC)s1,5.0*,0,-9,3,1,5
Cc1ccc(OCC(=O)N/N=C/c2cc3c(cc2[N+](=O)[O-])OCO3)cc1C,-1,0,18,6,x,x
Cn1c(=O)c2c(nc(SCc3ccccc3F)n2C)n(C)c1=O,4.9*,0,1,7,1,12
Cc1ccc(OCC(=O)Nc2ccc3oc(=O)ccc3c2)c(C)c1,5.5*,0,1,5,0,-5
Oc1oc(-c2ccccc2Br)nc1C=Nc1ccc(I)cc1,9.3*,0,6,-1,0,2
CN1CCN(C(=O)c2ccc(-c3nc4ccc(C(=O)NCCOc5ccccc5)cc4s3)cc2)CC1,5.3*,0,-8,-24,2,3
NNC(=O)CSc1ccc(Cl)cc1,-2,0,3,-4,x,x
Cc1nc(SCC(=O)Nc2ccccc2N2CCOCC2)c2c(C)c(C)sc2n1,1,0,7,14,x,x
O=C(Oc1ccc(I)cc1)c1ccc([N+](=O)[O-])cc1,6.1*,0,9,1,-1,-5
CCOC(=O)C1=C(C)N=c2s/c(=C\c3ccc(Cl)cc3Cl)c(=O)n2C1c1ccc(N(C)C)cc1 (stereo not drawn),0,0,2,3,x,x
Cc1cc2c(cc1S(=O)(=O)N(C)C1CCCC(C)C1C)OCC(=O)N2 (stereo not drawn),0,0,5,-12,x,x
SMILES,GPR151 activ,FBW7 act,MITF primary,TEAD-YAP inh,GPR151 conf act,GPR119 counter
Cc1ccc(C)c(CSc2nc3nc(C)c(Cc4c(F)cccc4Cl)c(C)n3n2)c1,6.3*,0,2,3,0,11
COc1ccccc1Nc1ncc(C(=O)NCCC(C)C)c2ccccc12,0,0,14,-7,x,x
CCc1ccc(NC(=O)CSc2nnc3[nH]c(=O)c(C)c(C)n23)cc1,0,0,6,-2,x,x
CC(C)N(CCNc1nc(Nc2nccc3ccccc23)nc2c1ncn2C1CCCCC1)C(C)C,-2,0,-12,-4,x,x
O=c1c2c(-c3ccccc3)csc2ncn1Cc1ccc([N+](=O)[O-])cc1,5.6*,0,20,4,-1,-3
Cc1ccc(NC(=O)c2cccc(I)c2)cc1[N+](=O)[O-],4.9*,0,-15,-24,1,-7
COc1ccccc1CNC(=O)c1ccc(CNc2c(N3CCCC3)c(=O)c2=O)cc1,4.9*,0,10,5,-1,-13
CCN(CC)C(=O)C1CCCN(c2nc3ccc(C(=O)NCCCN4CCCC4=O)cc3s2)C1 (stereo not drawn),-1,0,0,-15,x,x
Cc1cc(NC(=O)/C(=C/c2cccc([N+](=O)[O-])c2)NC(=O)c2cccs2)ccc1Br,1,0,-11,2,x,x
COc1ccc(S(=O)(=O)N2CCCCC2)cc1NC(=O)c1cc(C)nc2ccccc12,2,0,7,6,x,x
COC(=O)C(CO)NC(=O)C1CCCN1C(=O)CNC(=O)OCc1ccccc1 (stereo not drawn),3,0,4,16,x,x
O=C(O)CSc1nnc(-c2ccc3c(c2)OCO3)o1,-1,1,18,-4,x,x
CC(C)=CCN1CCN(Cc2sccc2C)CC1CCO (stereo not drawn),12*,0,0,-14,2,15
Cn1ncc2c(Nc3ccc(Cl)cc3Cl)ncnc21,1,0,12,2,x,x
CCOc1ccccc1NC(=O)c1ccc(F)c([N+](=O)[O-])c1,0,0,12,6,x,x
CCNS(=O)(=O)c1ccc(NC(=O)Nc2cccc([N+](=O)[O-])c2)cc1,13*,0,5,2,0,3
O=C(NC(=O)c1ccc(Cn2cc(C(F)(F)F)ccc2=O)cc1)Nc1cccnc1,5.2*,0,-8,0,-1,-11
O=C(NC1CC1)c1ccc(-c2nc(NCc3nc4ccccc4[nH]3)c3ncn(-c4ccccc4)c3n2)cc1,5.0*,1,-1,73*,0,4
CCCC(=O)Nc1ccc(-c2nc3cccnc3s2)cc1,-2,0,9,15,x,x
O=C(CSc1nc2ccccc2[nH]1)Nc1cc(Cl)ccc1Cl,11*,0,13,2,0,-7
CN(C)CCCN1c2ccccc2CCc2ccc(Cl)cc21,10*!,0,17,0,0,-12
COc1ccc(C(=O)NCCOc2ccccc2OC)cc1OC,-2,0,-1,4,x,x
COc1cc(/C=N/NC(=O)c2ccc(N(C)S(=O)(=O)c3ccccc3)cc2)ccc1O,9.3*,0,5,-9,1,-3
Cc1csc(NC(=O)CSc2nnc(-c3cccnc3)n2-c2cccc(C)c2C)n1,0,0,-4,13,x,x
N#CCOc1ccc2c(=O)c(Oc3ccccc3Cl)coc2c1,5.6*,0,8,7,1,19
COc1ccc(-c2nc3ccccc3s2)cc1NC(C)=O,4.9*,0,7,-42,0,-6
